Efflux pump inh – inhibitors of Candida efflux pumps in yeast, primary screen, S. cerevisiae, Nile Red, multiplex; S. cerevisiae Candida pump triplex; inhibition, % at 10 µM; hit rate 0.44% among 330,000; AID 485275, 2010;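 active = plate passing quality check with inhibition over a set limit, or well fluorescence over plate mean plus 4 SD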;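 note: Nile Red retained in pooled yeast measured as flow cytometry median fluorescence; 0% = buffer negative control and 100% = Enniatin B positive control; higher means more Nile Red kept so more efflux inhibition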
NALP3 yeast inh – NALP3 inflammasome inhibitors in reconstituted yeast, primary screen, luminescence, uHTS | hit rate 0.39% among 330,000 | AID 2825, 2010 | inhibition, % at 10 µM | Yeast reconstituted NLRP3/ASC/caspase-1, beta-gal luminescence, 24 h;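 active = inhibition of 50% or more; inactive = inhibition below 50%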;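 note: plate controls were induced DMSO wells for no effect and uninduced yeast grown without galactose for full effect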
HDAC3 inhib – HDAC3 deacetylase inhibitors, primary screen, biochemical, fluorescence, cell-free homogeneous; inhibition, % at 8.3 µM; hit rate 0.15% among 320,000; Histone deacetylase 3 (Homo sapiens), O15379; recombinant HDAC3, fluorogenic peptide/trypsin coupled; in the data active = inhibition above about 26%, passing the limit was not always enough
JMJD2C inh – inhibitors of GASC-1 histone demethylase, primary screen, biochemical, fluorescence, DELFIA europium; hit rate 0.069% among 330,000; GST-JMJD2C(1-420) H3K9me3 demethylation; inhibition, % at 2.35 µM;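 active = more than half of a compound's replicate wells show inhibition beyond 50%, single wells judged on their own value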;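 note: signal counts dimethyl H3K9 product captured on neutravidin plate; 0% = median of DMSO wells and 100% = 0.3 times that DMSO median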
Target sequence (Q9H3R0 1-420 limits assumed): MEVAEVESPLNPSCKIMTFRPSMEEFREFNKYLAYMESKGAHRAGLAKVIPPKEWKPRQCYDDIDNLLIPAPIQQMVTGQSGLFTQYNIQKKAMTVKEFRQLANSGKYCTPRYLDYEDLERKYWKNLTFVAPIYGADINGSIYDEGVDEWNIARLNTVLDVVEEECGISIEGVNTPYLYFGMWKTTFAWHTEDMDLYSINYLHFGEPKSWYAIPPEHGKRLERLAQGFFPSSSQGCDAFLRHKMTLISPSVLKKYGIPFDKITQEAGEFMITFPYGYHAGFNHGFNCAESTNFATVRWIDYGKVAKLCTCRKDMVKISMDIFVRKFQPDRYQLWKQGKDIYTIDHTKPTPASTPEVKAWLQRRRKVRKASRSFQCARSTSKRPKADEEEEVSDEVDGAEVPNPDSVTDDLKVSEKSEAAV
PolyA inh – polyadenylation inhibitors in yeast reporter cells, primary screen, luminescence, S. cerevisiae | AID 1875, 2009 | activity score, % at 12 µM | S. cerevisiae SKY197-pL101 polyadenylation reporter, beta-gal luminescence; efflux-impaired pdr1/pdr3 knockout yeast; score 100 = 6 SD above DMSO | hit rate 0.02% among 300,000;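 active = lowest replicate activity score at least 50, where 100 means six control SD above control mean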;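 note: yeast exposed to compound for 9 h at 30 °C; higher score means more reporter readthrough which indicates perturbed polyadenylation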
NALP1 inh – NALP1 inflammasome inhibitors in reconstituted yeast, colorimetric, S. cerevisiae, triplicate retest. S. cerevisiae NALP1/ASC/caspase-1 growth, X-gal OD620, 72 h. inhibition, % at 10 µM. hit rate 0.61% among 280,000. AID 2071, 2009; in the data active = inhibition mostly above about 24%, no sharp cut-off; inactive = mostly below about 32%
Cmpd fluor yeast – flagged as fluorescent in efflux inhibitor counter-screen; hit rate 4% among 1,700; S. cerevisiae AD/pABC3, compound fluorescence, flow cytometry; fluorescence ratio to DMSO, % at 10 µM; shares compounds with Efflux pump inh;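 active = fluorescence ratio to DMSO above its plate's cutoff, the plate mean ratio plus 5 SD, cut at about 210% in these data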;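 note: unstained yeast with no Nile Red so the signal is compound autofluorescence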
Mdr1 pump inh – inhibitors of Candida albicans Mdr1 efflux, confirmation, flow cytometry, singleplex, Cherry Pick1 set. shares compounds with Efflux pump inh. S. cerevisiae AD/CaMDR1, Nile Red efflux. inhibition, % at 10 µM. hit rate 1% among 1,700. AID 588518, 2011; in the data active = inhibition above about 26%;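 note: 0% = DMSO vehicle and 100% = reference inhibitor; higher means more Nile Red retained so more efflux inhibition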
CaCdr2 efflux inh – inhibitors of Candida albicans Cdr2 efflux pump, confirmation, S. cerevisiae AD/CaCDR2, flow cytometry, cherry pick 1, singleplex | shares compounds with Efflux pump inh | Nile Red retention | Nile Red retention ratio vs DMSO, % at 10 µM | hit rate 4% among 1,700; in the data active = Nile Red retention ratio vs DMSO above about 190%;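 note: higher ratio means more blocking of Cdr2 efflux of the dye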
Cdr1 pump inh – inhibitors of Candida albicans Cdr1 efflux pump, confirmation, S. cerevisiae AD/CaCDR1, flow cytometry, cherry pick 1, singleplex; Nile Red efflux; shares compounds with Efflux pump inh; inhibition, % at 10 µM; hit rate 1% among 1,700;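 active = inhibition above the screen-wide mean plus twice its standard deviation, cut at about 32% in these data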
Active calls of the source: *; nt = no result given; + = active, no number. Sampled rows, rich in hits. Any-hit rate of the full collection: about 1.5%.

SMILES | Efflux pump inh | NALP3 yeast inh | HDAC3 inhib | JMJD2C inh | PolyA inh | NALP1 inh | Cmpd fluor yeast | Mdr1 pump inh | CaCdr2 efflux inh | Cdr1 pump inh
COc1ccc(-n2nnnc2S(=O)(=O)Cc2ccc(C(=O)O)cc2)cc1 | 0 | 20 | -5 | 2 | 0 | 9 | nt | nt | nt | nt
CCOc1ccc(/C=N/NC(=O)c2ccccc2O)cc1CN1CC2CC(C1)c1cccc(=O)n1C2 (centres undefined) | 0.8* | 11 | -8 | 4 | nt | nt | 85 | 0 | 104 | 0
COc1ccc(OCC(=O)NCCC2=CCCCC2)c([N+](=O)[O-])c1 | 0 | 37 | -3 | -2 | 4 | -5 | nt | nt | nt | nt
COc1cc(NC(=O)Cn2cnc3c(NCc4ccccc4)ncnc32)cc(OC)c1OC | 0 | nt | nt | nt | nt | nt | nt | nt | nt | nt
CCCSc1nnc(N)s1 | 18* | 9 | 1 | -7 | 0 | 22 | 118 | 1 | 155 | 1
Cc1ccccc1NC(=S)NCc1ccccc1 | 8.9* | 9 | -8 | -8 | 2 | 14 | 95 | 0 | 112 | 0
Cc1ccc(S(=O)(=O)Nc2cc(-c3ccccc3)nn2C)cc1 | 0.5* | 10 | 3 | -3 | 34 | 9 | 97 | 0 | 98 | 0
C[C@@]12C(=O)Nc3ccccc3C(=O)N1[C@H]1c3cc(Cl)ccc3OC[C@@H]1[C@@H]2c1ccccc1 | 0 | 0 | 4 | nt | nt | nt | 98 | 0 | 96 | 0
O=c1[nH]c(C2CCN(S(=O)(=O)c3ccccc3C(F)(F)F)CC2)nc2c1nnn2Cc1cccc(F)c1 | 3.1* | 14 | 2 | -15 | 1 | 17 | 100 | 0 | 114 | 0
O=C(NC1CCCc2c1cnn2-c1ccccc1F)c1ccccn1 (centres undefined) | 0 | 10 | 1 | -31 | -13 | 1 | 106 | 0 | 105 | 0
CC1Nc2ccc(C(=O)NC3CCCCC3)cc2NC1=O (centres undefined) | 0 | 26 | -5 | 3 | -9 | 13 | nt | nt | nt | nt
C[C@@]12C(=O)Nc3cc(F)c(F)cc3C(=O)N1[C@H]1c3cc(Cl)ccc3OC[C@@H]1[C@@H]2c1ccccc1 | 0 | 9 | 2 | 31 | nt | nt | 113 | 0 | 114 | 0
Cc1c(CCOC(=O)C23CC4CC(CC(C)(C4)C2)C3)sc[n+]1Cc1ccccc1 | 1.2* | 23 | 6 | 121 | 5 | 12 | 114 | 1 | + | 0
COC(=O)c1ccc(C2/C(=C(\O)c3cccc(OC)c3)C(=O)C(=O)N2CCCN2CCOCC2)cc1 (centres undefined) | 9.7* | 7 | -8 | 3 | -7 | 3 | 116 | 0 | 96 | 0
COc1ccc2c(c1)OC[C@H]1[C@H]2N2C(=O)c3cc(C)ccc3NC(=O)[C@@]2(C)[C@H]1c1ccccc1 | 5.1* | 1 | 15 | 10 | nt | nt | 121 | 1 | 121 | 0
COc1ccc(N(C(=O)CCl)C(C)(C(=O)Nc2c(C)cccc2C)c2ccccn2)cc1 (centres undefined) | 0 | 3 | -3 | 7 | 14 | 8 | nt | nt | nt | nt
O=C(NCCCc1ccccc1)c1cccc(Br)c1 | 0 | 3 | 3 | 5 | 3 | nt | nt | nt | nt | nt
O=C(CCN1C(=O)/C(=C/c2ccc(F)cc2)SC1=S)NCCCn1ccnc1 | 2.1* | 11 | 9 | 81 | -5 | 7 | 103 | -1 | 98 | 0
CCCCCc1cc(=O)oc2c(C(CCN3CCCC(C)C3)c3ccc(N(C)C)cc3)c(OC)cc(OC)c12 (centres undefined) | 1.0* | 25 | 8 | 7 | -14 | 31 | 100 | 0 | 151 | 0
Cc1nc2sc3c(c2c2nnc(SCC(=O)NCc4ccco4)n12)CCCC3 | 0.8* | 28 | -3 | -2 | 20 | 15 | 95 | 0 | 107 | 0
N#C/C(=C\c1ccc(O)c(O)c1)C(=O)Nc1cccc2ncccc12 | 1 | 25 | 3 | 21 | 11 | 2 | 107 | 0 | 114 | 0
O=C(CCC1CCCCC1)NNC(=O)NC12CC3CC(CC(C3)C1)C2 | 0.7* | 7 | 3 | -4 | 10 | 21 | 98 | 0 | 87 | 0
COc1ccc(N=Nc2cc(C)ccc2O)cc1 | 0 | 9 | 4 | 0 | -11 | 6 | nt | nt | nt | nt
O=C(O)CC(C(=O)O)N1C(=O)/C(=C/c2ccc(-c3nc4ccccc4s3)o2)SC1=S (centres undefined) | 0 | -5 | 16 | -2 | 1 | 25 | 101 | 0 | 107 | 0
CCOC(=O)c1ccc(NC(=S)N(CCCN(CC)CC)Cc2ccco2)cc1 | 0 | 14 | 2 | -4 | -2 | 18 | nt | nt | nt | nt
SMILES | Efflux pump inh | NALP3 yeast inh | HDAC3 inhib | JMJD2C inh | PolyA inh | NALP1 inh | Cmpd fluor yeast | Mdr1 pump inh | CaCdr2 efflux inh | Cdr1 pump inh
CN(CCCS(=O)(=O)[O-])c1ccc(/C=C/c2ccc3ccccc3[n+]2C)cc1 | 0 | 2 | 2 | -7 | 11 | 14 | nt | nt | nt | nt
CCOc1ccc(CCNC(=O)COC(=O)c2cc([N+](=O)[O-])ccc2N2CCOCC2)cc1OCC | 9.2* | 5 | 8 | -10 | -9 | 30 | 81 | 0 | 87 | 0
Cc1cc(C)n(-c2n[nH]c(C)c2[N+](=O)[O-])n1 | 0 | 11 | 2 | -9 | -20 | -3 | nt | nt | nt | nt
CCOC(=O)c1c(-c2ccc(-c3ccccc3)cc2)csc1NC(=O)CNCCN(C)C | 2.6* | 24 | 13 | -14 | -7 | 7 | 116 | 0 | 108 | 0
CCc1cccc(C)c1NC(=O)c1ccc(CN2CCc3ccccc3C2)cc1 | 22* | -2 | 3 | 3 | 3 | 29 | 116 | 0 | 114 | 0
C(=C\c1ccco1)/c1nc2ccccc2[nH]1 | 0 | 13 | 3 | 4 | 5 | 11 | nt | nt | nt | nt
